Data as given in PubChem BioAssay AID652010 (The Scripps Research Institute Molecular Screening Center, 2013).
Out of some 370,000 compounds screened, about 4,100 (1.1%) were called active.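 The calls were made as follows: active = inhibition above the mean over all tested compounds plus 3 SD (cut at about 3.6% in these data); inactive = the rest.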 The full list was thinned out, with actives kept by preference.

test: DAX1 (NR0B1) inhibitors on StAR promoter, primary screen, cell-based, luminescence, SF-1 (NR5A1), full-length DAX-1 (AID 652010); conditions: HEK293T StAR-luciferase reporter, SF-1/DAX-1 repression relief; at 6.8 µM; active compounds read high;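 also: 0% = DAX-1 cells with DMSO and 100% = cells lacking DAX-1 with DMSO; higher inhibition means more luminescence from relief of DAX-1 repression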

inhibition, inactive:
COc1ccc(/C=C/C(=O)OCC(=O)N2CCN(S(=O)(=O)c3ccc(C)cc3C)CC2)cc1OC -1.45%, Cc1ccc(S(=O)(=O)NCC(=O)Nc2ccc3c(c2)OCCO3)cc1 -0.38%, Nc1[nH]c(/C=C2/CCCCC2n2[nH]c(=O)n(-c3ccccc3)c2=O)c(Cc2ccccc2)[n+]1Cc1ccccc1 (stereo unspecified) -0.55%, COc1ccc(C(=O)COC(=O)CN2C(=O)C3CC=CCC3C2=O)c(OC)c1 (stereo unspecified) 1.03%, Cc1ccccc1Nc1nc(N)nc(COC(=O)CCC(=O)c2ccc(F)cc2)n1 1.74%, CN1CCN(NC(=O)c2ccc(S(=O)(=O)N3CCCCCC3)cc2)CC1 -0.23%, O=C(NCc1ccco1)C1CCCN(S(=O)(=O)c2ccc(Cl)s2)C1 (stereo unspecified) -1.13%, CCOC(=O)C(=O)N(Cc1ccccc1)c1ccccc1C(=O)Nc1cc(OC)ccc1OC -0.54%, O=C(c1cc(COc2ccc(F)cc2F)on1)N1CCOCC1 1.39%, O=C(c1ccc(-c2ccccc2)cc1)C1CCCN(C(=O)c2cncs2)C1 (stereo unspecified) -0.34%, Clc1ccc(Nc2ccc3ccccc3n2)cc1 2.89%, COc1ccc(C2=CN(Cc3ccccc3)C(c3ccc(OC)cc3)CC2=O)cc1 (stereo unspecified) -1.09%, O=C(NCc1cccs1)C1CCN(S(=O)(=O)c2ccccc2[N+](=O)[O-])CC1 0.71%, Cc1cc(C)nc(NC(=O)/C=C/c2ccc(Cl)cc2)n1 0.12%, Cc1ccc(S(=O)(=O)NCCC(=O)NCc2ccc(Cl)cc2)cc1C 0.12%, CC(C)C[C@H]1CN([C@@H](CC(C)C)CN2CCC[C@@H]2CN2C(=O)C(=O)NC[C@@H]2Cc2ccccc2)C(=O)C(=O)N1CCc1ccccc1 -1.31%, O=S1(=O)c2c(cccc2N2CCCC2)O[C@H](COCc2ccccc2)CN1C1CC1 -1.16%, COc1ccc([N+](=O)[O-])cc1C1NN=C(c2cccc3ccccc23)S1 (stereo unspecified) 0.7%, CCOC(=O)[C@]12CCCC3=C1N(CCC3)C(=O)[C@@H](CC(=O)N1CCSCC1)C2 0.52%, CCOC(=O)c1c(S(=O)(=O)NCC(=O)Nc2ccc(C)cc2)c(C)n(C)c1C -0.57%, Cc1nn2c(c1-c1ccccc1)N=C(c1ccco1)CC2c1ccccc1 (stereo unspecified) -0.86%, CCCCNC(=O)C[C@H]1C(=O)N(Cc2ccc(OC)cc2)C2=CCCC[C@@]21C(=O)OCC -0.74%, O=C(NCC1CCCO1)c1ccc(S(=O)(=O)Nc2ccc(F)cc2)cc1 (stereo unspecified) 0.67%, Cc1ccc(NC(=O)c2cc(C)nn2-c2ccccc2)c(C)c1 -0.54%, O=C(O)c1ccccc1-c1ccccc1C(=O)Nc1ccccc1Br 2.05%, N#Cc1ccc(OC[C@@H](O)CN2CCC(C(O)(c3ccccc3)c3ccccc3)CC2)c(F)c1 -0.27%, CN(Cc1ccccc1Cl)C(=O)C1CCC(=O)N(CCc2cccc(F)c2)C1 (stereo unspecified) 0.69%, Cc1ccc(Cc2c(-c3ccc(C)cc3)nc3c4ccccc4ccn23)cc1 -1.54%, CCc1ccc(-c2nnn(Cc3nc4ccccc4s3)n2)cc1 -0.22%, O=C(NCCc1ccccc1)c1ccc(NC2=NC3CS(=O)(=O)CC3S2)cc1 (stereo unspecified) -0.02%, S=C1NC(c2ccccc2)=NCN1c1ccc(Br)cc1 0%, C=C(C)C#CC(Cc1ccccc1)N(CC1CC1)/C(N)=N/C(=O)OCc1ccccc1 (stereo unspecified) -1.59%, CCCOP(=O)(c1ccc(N(C)C)cc1)C(O)c1cc(OC)c(OC)c(OC)c1 (stereo unspecified) 0.1%, Cc1ccc(-n2c(SCC(=O)Nc3ccc(S(=O)(=O)Nc4nccs4)cc3)nnc2-c2ccncc2)cc1 -0.77%, COC(=O)Nc1nc2ccc(Sc3ccccc3)cc2[nH]1 0.19%, COc1ccccc1C(=O)CSc1nnc(-c2ccccn2)n1-c1ccccc1 -0.86%, CCC(NC(=O)C1C2C=CC3(CN(Cc4ccccc4)C(=O)C13)O2)c1ccccc1 (stereo unspecified) -0.13%, COc1cccc(NS(=O)(=O)c2ccc(-c3coc(C)n3)cc2)c1 -0.43%, CC(C)(C)NS(=O)(=O)NC(=O)C1=C(N2CCCC2)COC1=O 0.57%, Cc1ccc(NC(=O)c2oc3ccccc3c2C)c([N+](=O)[O-])c1 0.06%, COc1ccc(C(=O)COC(=O)c2nn(C)c(=O)c3ccccc23)c(OC)c1 1.33%, C=CCN1C(=O)[C@@H](CC(=O)N2CCN(C(=O)OCC)CC2)[C@]2(C(=O)OCC)CCCCC/C=C/12 1.04%, COC(=O)c1ccccc1Oc1c(F)c(F)nc(N2CCOCC2)c1F 0.02%, O=C(NCCCc1ccccc1)c1cc(COc2c(F)cccc2F)on1 1.02%, O=C(Oc1cccc(NC2=NS(=O)(=O)c3ccccc32)c1)c1ccncc1 0.31%, CN(CCO)c1cccc2c1S(=O)(=O)N(Cc1cn(Cc3ccc(C(F)(F)F)cc3)nn1)Cc1ccccc1O2 -1.1%, COc1ccc2cc(C(=O)C3CCCN(C(=O)c4sc(C)nc4C)C3)ccc2c1 (stereo unspecified) 0.57%, CCCCOCCCNC(=O)C[C@H]1C[C@@]2(C(=O)OC)C(=C[C@H](COCc3ccccc3)O[C@@H]2C)N(Cc2cccc3ccccc23)C1=O -0.91%, CN1C[C@]2(C=C3CCCCC3n3c(=O)n(-c4ccccc4)c(=O)n32)N=C1NC(=O)c1ccccc1 (stereo partly specified) -0.17%, Cc1cc(NC(=O)Nc2ccccc2[N+](=O)[O-])no1 -0.12%, CCCCCCNC(=O)O[C@]12C[C@@H](C(=O)OC)[C@@H](C(=O)OC)C[C@@]1(O)CN(S(=O)(=O)c1ccc(C)cc1)C2 -0.86%, CN(CCc1ccccc1)c1ccc([N+](=O)[O-])cn1 -0.34%, COc1ccc(Cn2cc(CN3[C@@H](CC(C)C)COc4cc(Br)ccc4S3(=O)=O)nn2)cc1 0.86%, O=C(Nc1ccccc1C(=O)N1CCOCC1)c1ccc(Cl)cc1 -0.37%, Cc1cc(-c2ccccc2)n2nc(C)c(-c3ccccc3)c2n1 0.27%, C[C@H](C(=O)N(C)c1ccccc1)[C@@H](O)c1ccc2ccccc2c1 0.19%, CCOC(=O)c1c(S(=O)(=O)Nc2cccc(Cl)c2)c(C)n(C)c1C 1.63%, CCC(=O)Nc1ccc2c(c1)C(=O)N(C)[C@@H]1CC[C@@H](CC(=O)NCCc3ccccc3)O[C@H]1CO2 0.25%, CCCCN1CCN(C(=O)c2ccc3c(c2)NC(=O)C(C)(C)O3)CC1 0.65%, O=C(Nc1ccc2nc3n(c(=O)c2c1)CCCC3)c1ccc(Cl)nc1 -1.19%, COC(=O)C1=C(C)N(Cc2ccccc2C(F)(F)F)C(=NCc2ccc(OC)cc2)NC1c1cccc(C(F)(F)F)c1 (stereo unspecified) -2.23%, O=C(Nc1ccc(F)cc1)c1cc2c(s1)CCCC2 2.02%, COc1ccc(-c2cc(-c3nnc(SCc4ccc([N+](=O)[O-])cc4)n3N)[nH]n2)cc1 -1.87%, CCCCCCN1CCS(=O)(=O)N(Cc2ccc(C(F)(F)F)cc2)C(C(=O)OC)C1 (stereo unspecified) -0.72%, COC(=O)[C@]12C[C@H](CC(=O)NCc3cccs3)C(=O)N(CCc3ccc(OC)c(OC)c3)C1=C[C@H](C(C)C)O[C@@H]2C1CC1 0.43%, O=C(Cn1c(=O)sc2ccccc21)Nc1ccc2c(c1)OCCO2 -1.14%, CCOC(=O)c1cccnc1NC(=O)c1ccncc1 0.42%, COc1ccc(C(=O)NC2CCN(C(=O)Nc3ccc(F)cc3)CC2)cc1 -0.44%, CCOC(=O)[C@]12CCCC3=C1N(CCC3)C(=O)[C@@H](CC(=O)NCC13CC4CC(CC(C4)C1)C3)C2 -1.84%, C/C(=N\Nc1nc2ccccc2[nH]1)c1cccs1 3.55%, COc1ccc(NS(=O)(=O)c2ccc(C)c(C(=O)NCC(c3cccs3)N3CCOCC3)c2)cc1 (stereo unspecified) 1.82%, Cn1c(SCC(=O)Nc2cccc(NC(=O)c3cccs3)c2)nnc1-c1ccncc1 -0.42%

inhibition, active:
O=C(Nc1ccccc1)c1ccc2c(c1)OCCCO2 14.7%, COc1ccc(C(=O)COC(=O)C(O)c2ccccc2)c(OC)c1 (stereo unspecified) 3.84%, Cc1ccc(-c2nc3ccc(Br)cn3c2Cc2ccccc2C(F)(F)F)cc1 7.12%, S=C(c1ccc(-c2ccccc2)o1)N1CCCCC1 5.8%, O=C(NCCOc1ccccc1)c1ccccc1F 6.99%, Cc1ccc(-c2nc3ccc(Cl)cn3c2Cc2ccccc2)cc1 4.09%, COc1ccc(-c2csc(-c3cccs3)n2)cc1OC 7.97%, O=C(CCSc1ccccc1)N1CCN(c2ccccc2F)CC1 3.74%, Cc1ccc(NC(=O)c2csc3c2CCCC3)cc1 4.28%, CN(C(=O)c1cc2c(=O)n3ccccc3nc2s1)C1CCCCC1 8.94%, COc1ccc(-c2cn3ccc(C)cc3n2)cc1 5.29%, Cc1ccc(NC(=O)c2cnc(SCC(=O)NCC3CCCO3)n(C)c2=O)cc1 (stereo unspecified) 3.81%, O=C(Nc1ccccc1)Nc1nc2ccccc2s1 9.89%, O=C(Nc1ccn(Cc2ccccc2)n1)c1n[nH]c([N+](=O)[O-])c1Cl 5.27%, Nc1c(C(=O)Nc2ccc3c(c2)OCCO3)nnn1Cc1ccccc1 11.8%, CN(C)CCN(C(=O)CN1C(=O)c2ccccc2C1=O)c1nc2cc3c(cc2s1)OCCO3 4.33%, COc1ccc(CCNC(=O)COC(=O)Cc2ccccc2F)cc1 5.57%, O=C(c1cnn2ccccc12)N1CCc2ccccc21 6%, COc1cc(/C=N/O)ccc1OCc1ccc([N+](=O)[O-])cc1 4.6%
